The values below come from PMC7862700, “An all-to-all approach to the identification of sequence-specific readers for epigenetic DNA modifications on cytosine”.

Common to all, as to assay: DAPPL (digital affinity profiling via proximity ligation, sequencing); 10 mM Tris-HCl pH 7.5, 50 mM NaCl, 1 mM DTT, 4% glycerol, room temperature, 30 min; GST-TFs on glutathione beads, 16-mer random dsDNA library, 0.1% formaldehyde crosslink after washing; high values mean tight binding
Assay [1] concerns the target T1, FEV (Homo sapiens, UniProt Q99581 1-238).
T1 sequence: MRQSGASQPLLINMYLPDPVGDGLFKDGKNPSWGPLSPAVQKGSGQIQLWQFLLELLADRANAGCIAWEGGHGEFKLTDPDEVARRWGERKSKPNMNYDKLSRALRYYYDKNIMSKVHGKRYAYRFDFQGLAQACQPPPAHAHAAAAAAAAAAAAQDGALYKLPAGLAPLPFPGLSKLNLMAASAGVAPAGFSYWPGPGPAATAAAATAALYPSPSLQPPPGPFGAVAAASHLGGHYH
As to conditions: protein: recombinant; tags: N-terminal GST; dsDNA, one strand shown. A digest of the protocol: (§1)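 Yeast served to express human transcription factors as GST fusions, which were then captured on glutathione beads and labelled with DNA barcodes. Pooled with a tag-only sample, they were incubated with 200 nmole of a 16-mer random double-stranded DNA library for 30 min at room temperature in Tris/NaCl/DTT/glycerol buffer, washed, crosslinked with 0.1% formaldehyde, ligated by proximity, amplified by PCR and sequenced. Dividing each hexamer's read frequency for a factor by its frequency for the tag-only sample gives the binding signal.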

The target of assay [2] is ETV5 (Homo sapiens, UniProt P41161 1-510). The following applies: protein: recombinant; tags: N-terminal GST; dsDNA, one strand shown. A digest of the protocol:
as §1

The target of assay [3] is HSF1 (Homo sapiens, UniProt Q00613 1-529). As to conditions: protein: recombinant; tags: N-terminal GST; chain copies: 3; dsDNA, one strand shown. A digest of the protocol: as §1
Sequence of HSF1 (Q00613 whole entry): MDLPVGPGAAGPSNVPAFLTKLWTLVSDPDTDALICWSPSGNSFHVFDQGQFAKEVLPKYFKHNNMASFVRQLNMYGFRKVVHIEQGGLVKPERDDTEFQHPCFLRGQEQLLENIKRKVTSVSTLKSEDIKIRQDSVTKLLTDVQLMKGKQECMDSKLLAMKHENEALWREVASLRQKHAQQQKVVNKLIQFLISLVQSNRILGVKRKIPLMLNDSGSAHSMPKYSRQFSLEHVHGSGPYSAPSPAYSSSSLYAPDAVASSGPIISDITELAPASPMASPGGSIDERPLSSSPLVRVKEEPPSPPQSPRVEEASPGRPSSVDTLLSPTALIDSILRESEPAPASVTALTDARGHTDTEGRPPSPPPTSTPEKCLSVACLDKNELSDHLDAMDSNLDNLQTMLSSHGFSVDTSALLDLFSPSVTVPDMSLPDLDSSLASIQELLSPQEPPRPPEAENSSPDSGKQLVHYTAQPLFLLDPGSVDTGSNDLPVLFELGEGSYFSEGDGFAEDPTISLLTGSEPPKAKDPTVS
Assay [4] has as its target T2, SPIC (Homo sapiens, UniProt Q8N5J4 1-248).
T2 sequence: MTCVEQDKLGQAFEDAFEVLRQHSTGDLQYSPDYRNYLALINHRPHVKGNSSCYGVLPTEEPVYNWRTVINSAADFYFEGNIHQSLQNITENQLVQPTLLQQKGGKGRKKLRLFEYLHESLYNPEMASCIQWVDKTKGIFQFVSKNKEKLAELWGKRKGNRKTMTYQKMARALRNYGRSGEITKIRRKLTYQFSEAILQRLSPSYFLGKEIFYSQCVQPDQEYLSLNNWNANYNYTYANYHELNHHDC
The following applies: protein: recombinant; tags: N-terminal GST; dsDNA, one strand shown. An outline of the steps:
as §1

In assay [5] the target is ELF4 (Homo sapiens, UniProt Q99607 1-663). The following applies: protein: recombinant; tags: N-terminal GST; dsDNA, one strand shown. An outline of the steps:
as §1

Assay [6] addresses T3, ELK4 (Homo sapiens, UniProt P28324-2 1-405).
T3 sequence: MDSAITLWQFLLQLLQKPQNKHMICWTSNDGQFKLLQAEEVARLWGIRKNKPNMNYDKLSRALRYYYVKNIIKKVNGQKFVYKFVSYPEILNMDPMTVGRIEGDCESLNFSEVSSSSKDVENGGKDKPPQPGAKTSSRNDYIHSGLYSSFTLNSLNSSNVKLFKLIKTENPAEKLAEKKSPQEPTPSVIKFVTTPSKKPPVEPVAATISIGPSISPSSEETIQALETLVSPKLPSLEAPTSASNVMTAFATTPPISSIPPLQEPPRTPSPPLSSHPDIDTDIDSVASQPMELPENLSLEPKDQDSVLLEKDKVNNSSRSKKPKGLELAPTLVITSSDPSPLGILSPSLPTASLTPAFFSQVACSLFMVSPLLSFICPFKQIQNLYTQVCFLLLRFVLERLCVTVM
As to conditions: protein: recombinant; tags: N-terminal GST; dsDNA, one strand shown. An outline of the steps:
as §1

Assay [7] has as its target T4, ETV2 (Homo sapiens, UniProt O00321 1-342).
T4 sequence: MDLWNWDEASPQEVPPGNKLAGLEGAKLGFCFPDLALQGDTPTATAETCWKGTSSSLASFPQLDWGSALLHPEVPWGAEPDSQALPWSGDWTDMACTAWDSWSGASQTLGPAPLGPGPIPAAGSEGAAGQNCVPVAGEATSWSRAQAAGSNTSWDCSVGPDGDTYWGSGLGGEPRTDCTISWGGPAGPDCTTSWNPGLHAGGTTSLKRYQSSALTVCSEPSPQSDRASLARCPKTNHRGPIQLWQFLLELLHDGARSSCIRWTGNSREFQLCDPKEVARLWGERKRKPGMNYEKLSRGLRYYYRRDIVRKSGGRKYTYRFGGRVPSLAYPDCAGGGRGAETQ
The following applies: protein: recombinant; tags: N-terminal GST; dsDNA, one strand shown. An outline of the steps:
as §1

In assay [8] the target is T5, ELF3 (Homo sapiens, UniProt P78545 1-371).
T5 sequence: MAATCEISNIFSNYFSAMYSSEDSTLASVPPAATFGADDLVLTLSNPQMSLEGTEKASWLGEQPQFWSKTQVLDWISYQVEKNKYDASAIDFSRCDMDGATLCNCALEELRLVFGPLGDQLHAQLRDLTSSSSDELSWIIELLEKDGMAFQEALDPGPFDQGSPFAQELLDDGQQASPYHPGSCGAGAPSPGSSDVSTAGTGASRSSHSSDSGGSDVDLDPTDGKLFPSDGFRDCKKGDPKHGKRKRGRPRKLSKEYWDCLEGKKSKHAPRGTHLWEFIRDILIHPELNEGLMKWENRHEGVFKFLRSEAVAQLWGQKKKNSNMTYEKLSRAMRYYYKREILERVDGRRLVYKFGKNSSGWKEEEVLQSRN
As to conditions: protein: recombinant; tags: N-terminal GST; dsDNA, one strand shown. An outline of the steps:
as §1

Assay [9] addresses CRX (Homo sapiens, UniProt O43186 1-299). As to conditions: protein: recombinant; tags: N-terminal GST; dsDNA, one strand shown. An outline of the steps:
as §1

Assay [10] addresses ETV1 (Homo sapiens, UniProt P50549 1-477). The following applies: protein: recombinant; tags: N-terminal GST; dsDNA, one strand shown. An outline of the steps: as §1
Assay [11] deals with T6, ERF (Homo sapiens, UniProt P50548 1-548).
T6 sequence: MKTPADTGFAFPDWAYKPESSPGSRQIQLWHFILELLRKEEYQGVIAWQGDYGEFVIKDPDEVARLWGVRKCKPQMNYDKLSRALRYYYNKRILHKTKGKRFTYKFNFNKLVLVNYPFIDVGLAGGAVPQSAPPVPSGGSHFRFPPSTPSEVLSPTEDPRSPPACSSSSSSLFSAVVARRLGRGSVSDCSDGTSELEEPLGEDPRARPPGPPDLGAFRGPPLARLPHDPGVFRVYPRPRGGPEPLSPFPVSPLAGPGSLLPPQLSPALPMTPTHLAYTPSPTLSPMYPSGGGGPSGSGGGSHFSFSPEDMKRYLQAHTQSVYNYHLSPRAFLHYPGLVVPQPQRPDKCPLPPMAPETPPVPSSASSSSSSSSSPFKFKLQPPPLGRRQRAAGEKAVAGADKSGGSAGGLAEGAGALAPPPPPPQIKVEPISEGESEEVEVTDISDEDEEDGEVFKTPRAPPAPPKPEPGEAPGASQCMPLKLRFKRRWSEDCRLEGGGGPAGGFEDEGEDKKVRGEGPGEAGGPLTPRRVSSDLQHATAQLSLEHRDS
The following applies: protein: recombinant; tags: N-terminal GST; dsDNA, one strand shown. An outline of the steps: as §1

The target in assay [12] is T7, ETV3L (Homo sapiens, UniProt Q6ZN32 1-361).
T7 sequence: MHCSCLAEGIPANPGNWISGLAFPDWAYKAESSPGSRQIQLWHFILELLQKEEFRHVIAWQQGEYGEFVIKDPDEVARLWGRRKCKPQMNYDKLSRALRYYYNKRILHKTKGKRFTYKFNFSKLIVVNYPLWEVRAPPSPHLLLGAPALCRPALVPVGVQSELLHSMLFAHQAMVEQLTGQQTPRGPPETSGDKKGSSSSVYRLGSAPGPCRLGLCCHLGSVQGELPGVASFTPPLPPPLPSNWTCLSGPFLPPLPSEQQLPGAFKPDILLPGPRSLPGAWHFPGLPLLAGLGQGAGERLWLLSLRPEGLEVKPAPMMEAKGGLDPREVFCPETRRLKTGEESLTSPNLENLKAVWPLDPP
The following applies: protein: recombinant; tags: N-terminal GST; dsDNA, one strand shown. An outline of the steps: as §1

In assay [13] the target is T8, ETS2 (Homo sapiens, UniProt P15036 1-469).
T8 sequence: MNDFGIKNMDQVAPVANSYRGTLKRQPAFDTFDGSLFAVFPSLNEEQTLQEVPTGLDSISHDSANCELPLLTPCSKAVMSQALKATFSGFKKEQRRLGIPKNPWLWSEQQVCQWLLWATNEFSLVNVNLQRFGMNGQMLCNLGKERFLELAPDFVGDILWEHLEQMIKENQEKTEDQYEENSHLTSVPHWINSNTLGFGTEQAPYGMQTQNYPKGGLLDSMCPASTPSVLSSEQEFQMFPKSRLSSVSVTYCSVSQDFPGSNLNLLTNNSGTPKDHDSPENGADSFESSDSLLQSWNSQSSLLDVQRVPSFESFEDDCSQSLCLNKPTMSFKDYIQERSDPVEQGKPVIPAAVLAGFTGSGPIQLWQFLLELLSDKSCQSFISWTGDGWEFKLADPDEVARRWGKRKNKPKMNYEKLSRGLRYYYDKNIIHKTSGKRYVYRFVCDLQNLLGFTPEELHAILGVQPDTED
The following applies: protein: recombinant; tags: N-terminal GST; dsDNA, one strand shown. An outline of the steps:
as §1

Assay [14] has as its target T9, SPDEF (Homo sapiens, UniProt O95238 1-335).
T9 sequence: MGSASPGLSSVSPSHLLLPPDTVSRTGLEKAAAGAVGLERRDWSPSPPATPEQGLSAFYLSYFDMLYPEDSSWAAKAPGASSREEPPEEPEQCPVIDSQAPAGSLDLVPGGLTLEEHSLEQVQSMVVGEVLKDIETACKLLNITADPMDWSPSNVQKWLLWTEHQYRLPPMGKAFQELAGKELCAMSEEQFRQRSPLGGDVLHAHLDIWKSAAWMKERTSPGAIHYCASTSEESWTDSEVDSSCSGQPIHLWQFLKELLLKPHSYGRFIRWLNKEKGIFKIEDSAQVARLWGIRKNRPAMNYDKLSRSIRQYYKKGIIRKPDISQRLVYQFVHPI
The following applies: protein: recombinant; tags: N-terminal GST; dsDNA, one strand shown. An outline of the steps:
as §1

The target of assay [15] is T10, ETV7 (Homo sapiens, UniProt Q9Y603 1-341).
T10 sequence: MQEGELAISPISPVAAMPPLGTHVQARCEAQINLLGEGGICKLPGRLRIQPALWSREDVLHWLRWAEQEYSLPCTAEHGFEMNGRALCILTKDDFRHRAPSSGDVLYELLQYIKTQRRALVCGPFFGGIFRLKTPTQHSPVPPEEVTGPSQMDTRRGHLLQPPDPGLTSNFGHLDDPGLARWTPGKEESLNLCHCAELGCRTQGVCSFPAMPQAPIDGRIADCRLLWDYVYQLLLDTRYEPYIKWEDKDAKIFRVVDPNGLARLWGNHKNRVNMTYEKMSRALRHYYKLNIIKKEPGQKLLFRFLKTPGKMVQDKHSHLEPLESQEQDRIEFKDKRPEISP
As to conditions: protein: recombinant; tags: N-terminal GST; dsDNA, one strand shown. An outline of the steps:
as §1

For assay [16], the target named is T11, ELF5 (Homo sapiens, UniProt Q9UKW6-2 1-255).
T11 sequence: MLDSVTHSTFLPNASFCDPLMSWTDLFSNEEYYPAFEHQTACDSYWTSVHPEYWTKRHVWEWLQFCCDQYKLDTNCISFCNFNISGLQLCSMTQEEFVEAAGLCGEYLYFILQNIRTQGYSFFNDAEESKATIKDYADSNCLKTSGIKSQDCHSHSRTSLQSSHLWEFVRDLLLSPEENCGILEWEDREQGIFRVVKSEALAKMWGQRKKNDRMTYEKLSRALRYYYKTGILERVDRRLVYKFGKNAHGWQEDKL
As to conditions: protein: recombinant; tags: N-terminal GST; dsDNA, one strand shown. An outline of the steps: as §1

Assay [17] addresses T12, ETV3 (Homo sapiens, UniProt P41162-2 1-143).
T12 sequence: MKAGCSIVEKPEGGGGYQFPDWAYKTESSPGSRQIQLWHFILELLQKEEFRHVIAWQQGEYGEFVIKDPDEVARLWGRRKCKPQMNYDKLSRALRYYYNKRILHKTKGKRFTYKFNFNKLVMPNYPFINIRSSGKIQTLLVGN
As to conditions: protein: recombinant; tags: N-terminal GST; dsDNA, one strand shown. An outline of the steps:
as §1

The target in assay [18] is ETV6 (Homo sapiens, UniProt P41212 1-452). The following applies: protein: recombinant; tags: N-terminal GST; dsDNA, one strand shown. An outline of the steps:
as §1

Sequence of ETV5 (P41161 whole entry): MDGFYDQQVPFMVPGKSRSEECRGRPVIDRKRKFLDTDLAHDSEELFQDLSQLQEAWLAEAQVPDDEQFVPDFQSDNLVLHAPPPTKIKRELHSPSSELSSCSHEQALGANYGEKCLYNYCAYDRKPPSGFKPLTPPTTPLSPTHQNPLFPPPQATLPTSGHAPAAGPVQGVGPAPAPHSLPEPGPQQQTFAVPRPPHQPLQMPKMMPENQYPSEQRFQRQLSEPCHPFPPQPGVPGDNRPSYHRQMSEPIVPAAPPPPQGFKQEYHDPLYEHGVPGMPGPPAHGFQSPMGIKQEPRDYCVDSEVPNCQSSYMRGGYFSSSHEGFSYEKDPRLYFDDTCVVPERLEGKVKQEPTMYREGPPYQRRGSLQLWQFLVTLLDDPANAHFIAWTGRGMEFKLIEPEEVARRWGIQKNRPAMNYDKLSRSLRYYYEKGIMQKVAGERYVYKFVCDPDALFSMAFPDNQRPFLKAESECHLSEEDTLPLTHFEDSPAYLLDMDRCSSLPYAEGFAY
Sequence of ETV6 (P41212 whole entry): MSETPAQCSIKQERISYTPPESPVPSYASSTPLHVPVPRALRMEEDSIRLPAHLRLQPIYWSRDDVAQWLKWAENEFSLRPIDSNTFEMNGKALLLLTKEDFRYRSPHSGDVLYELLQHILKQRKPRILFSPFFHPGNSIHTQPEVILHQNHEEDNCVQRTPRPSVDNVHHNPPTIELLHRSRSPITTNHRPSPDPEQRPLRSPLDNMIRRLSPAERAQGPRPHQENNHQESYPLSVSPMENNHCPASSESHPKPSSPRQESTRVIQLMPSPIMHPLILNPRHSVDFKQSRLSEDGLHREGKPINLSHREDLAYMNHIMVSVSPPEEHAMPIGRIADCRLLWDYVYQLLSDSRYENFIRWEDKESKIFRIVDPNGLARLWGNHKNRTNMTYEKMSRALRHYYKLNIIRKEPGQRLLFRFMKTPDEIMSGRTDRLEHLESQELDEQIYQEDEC
Sequence of CRX (O43186 whole entry): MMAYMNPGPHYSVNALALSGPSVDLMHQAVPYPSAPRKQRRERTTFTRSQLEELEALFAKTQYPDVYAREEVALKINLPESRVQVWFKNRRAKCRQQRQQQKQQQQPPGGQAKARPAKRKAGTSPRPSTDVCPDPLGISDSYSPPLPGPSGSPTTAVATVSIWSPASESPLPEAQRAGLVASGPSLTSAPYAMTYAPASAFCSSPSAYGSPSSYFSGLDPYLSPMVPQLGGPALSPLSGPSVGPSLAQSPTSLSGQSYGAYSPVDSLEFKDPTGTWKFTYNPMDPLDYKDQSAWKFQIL
Sequence of ETV1 (P50549 whole entry): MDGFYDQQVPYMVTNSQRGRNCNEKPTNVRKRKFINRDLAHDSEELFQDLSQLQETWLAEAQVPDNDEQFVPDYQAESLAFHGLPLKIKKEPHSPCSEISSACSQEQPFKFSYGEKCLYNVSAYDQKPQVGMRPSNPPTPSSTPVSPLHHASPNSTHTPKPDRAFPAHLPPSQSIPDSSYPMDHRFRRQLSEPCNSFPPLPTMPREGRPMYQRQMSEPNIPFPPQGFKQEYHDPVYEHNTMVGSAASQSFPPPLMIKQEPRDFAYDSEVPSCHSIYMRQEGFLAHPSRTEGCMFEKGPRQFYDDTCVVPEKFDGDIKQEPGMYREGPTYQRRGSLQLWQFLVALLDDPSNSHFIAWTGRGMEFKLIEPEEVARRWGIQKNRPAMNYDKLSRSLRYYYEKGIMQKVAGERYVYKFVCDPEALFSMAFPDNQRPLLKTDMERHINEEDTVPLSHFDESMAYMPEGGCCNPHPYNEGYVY
Sequence of ELF4 (Q99607 whole entry): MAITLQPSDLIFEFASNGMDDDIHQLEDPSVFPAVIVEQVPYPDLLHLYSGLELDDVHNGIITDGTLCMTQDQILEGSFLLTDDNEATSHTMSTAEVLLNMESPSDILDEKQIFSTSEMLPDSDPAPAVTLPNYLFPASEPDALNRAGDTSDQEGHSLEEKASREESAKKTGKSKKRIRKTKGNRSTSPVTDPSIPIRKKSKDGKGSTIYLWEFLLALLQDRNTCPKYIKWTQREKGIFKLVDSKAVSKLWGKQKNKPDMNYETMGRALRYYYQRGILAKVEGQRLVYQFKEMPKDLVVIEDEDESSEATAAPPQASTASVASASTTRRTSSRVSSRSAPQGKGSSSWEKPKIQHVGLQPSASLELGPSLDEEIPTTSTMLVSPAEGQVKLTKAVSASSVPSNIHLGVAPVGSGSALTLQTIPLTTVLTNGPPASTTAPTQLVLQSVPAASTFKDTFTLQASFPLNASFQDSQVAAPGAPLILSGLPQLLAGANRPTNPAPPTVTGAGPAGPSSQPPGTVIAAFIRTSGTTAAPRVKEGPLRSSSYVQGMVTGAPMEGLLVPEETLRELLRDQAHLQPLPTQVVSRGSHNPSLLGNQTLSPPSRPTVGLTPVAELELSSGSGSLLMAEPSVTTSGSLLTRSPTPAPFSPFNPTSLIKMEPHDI

For GAACTC, the binding signal was 1.28 fold enrichment (6-mer frequency, TF over GST control) in [1]; 1.29 fold enrichment (6-mer frequency, TF over GST control) in assay [2]; 1.25 fold enrichment (6-mer frequency, TF over GST control) in assay [3]; 1.32 fold enrichment (6-mer frequency, TF over GST control) in assay [4]; 1.26 fold enrichment (6-mer frequency, TF over GST control) in assay [5]; 1.14 fold enrichment (6-mer frequency, TF over GST control) in assay [6]. For the same sequence, the binding signal in assay [7] was 1.1 fold enrichment (6-mer frequency, TF over GST control); in [8] it was 1.29 fold enrichment (6-mer frequency, TF over GST control); in assay [9], 1.02 fold enrichment (6-mer frequency, TF over GST control); in assay [10], 1.35 fold enrichment (6-mer frequency, TF over GST control); in [11], 1.11 fold enrichment (6-mer frequency, TF over GST control); in [12], 1.3 fold enrichment (6-mer frequency, TF over GST control). Moreover, the binding signal is 1.26 fold enrichment (6-mer frequency, TF over GST control) in [13]; 1.33 fold enrichment (6-mer frequency, TF over GST control) in [14]; 1.29 fold enrichment (6-mer frequency, TF over GST control) in assay [15]; 1.32 fold enrichment (6-mer frequency, TF over GST control) in assay [16]; 1.33 fold enrichment (6-mer frequency, TF over GST control) in assay [17]; 1.28 fold enrichment (6-mer frequency, TF over GST control) in assay [18].
